Screening data (PubChem)
An excerpt weighted towards active compounds, which were near 7.7% of everything screened.
PD-1 reverse act = activators reversing PD-1 mediated T-cell inhibition | primary human CD4 T cells, PD-L1 beads, CellTiter-Glo 96 h | activation, % (test concentration not listed) | 29,000 tested, under 10 active; call rule not given here;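 also: 0% = median vehicle wells and 100% = positive control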
Hedgehog inh = blocks Sonic Hedgehog signaling. Shh-LIGHT2 Gli-luciferase reporter, 30 h. inhibition, % (no concentration beside the values). 2.1% of 22,000 active. AID 2313;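 active = mean inhibition across valid replicates above about 65%, limit read from the data; inconclusive = mean under the limit, yet half or more replicates past it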;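 also: pathway switched on by Shh-conditioned medium diluted 1 in 25 in low serum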
NOMO-1 viab = STK33 inhibitor candidate reducing NOMO-1 cell viability; AID 2330; NOMO-1 AML viability, CellTiter-Glo luminescence, 72 h; inhibition, % (test concentration not listed); 7.5% of 37,000 active; in the data active = inhibition above about 80%; inconclusive = no clear call, values can overlap the other calls
Active calls of the source: *.

What do the screens show for `C[C@H](CO)N1C[C@H](C)[C@@H](CN(C)Cc2ccc(Oc3ccccc3)cc2)Oc2ccc(NC(=O)Nc3ccccc3)cc2C1=O`?
PD-1 reverse act: -2; NOMO-1 viab: inconclusive

Results for Cc1ccc(N(CC(N)=O)S(=O)(=O)c2ccccc2)cc1 ?
NOMO-1 viab: 20

How did NC(=NC(=O)c1cnccc1C(F)(F)F)c1ccccn1 do in these assays?
PD-1 reverse act: 0; Hedgehog inh: -18; NOMO-1 viab: -17

How did COc1ccc(S(=O)(=O)Nc2ccc3c(c2)CC(=O)N([C@@H](C)CO)C[C@H](C)[C@H](CN(C)Cc2ccc(Cl)c(Cl)c2)O3)cc1 do in these assays?
PD-1 reverse act: 1; Hedgehog inh: 39; NOMO-1 viab: 105*

Results for CCCCc1c(-c2ccc(OC)cc2)[nH]c2nccnc12 ?
PD-1 reverse act: -28; Hedgehog inh: -26; NOMO-1 viab: 15

Results for C[C@@H]1CN([C@H](C)CO)C(=O)Cc2cc(N(C)C)ccc2O[C@@H]1CN(C)Cc1ccc(C(=O)Nc2ccccc2N)cc1 ?
PD-1 reverse act: -3; NOMO-1 viab: 140*

What do the screens show for `Cc1cc(Cl)ccc1N(CC(=O)Nc1cc(Cl)cc(Cl)c1)S(C)(=O)=O`?
PD-1 reverse act: -2; NOMO-1 viab: 90*

What do the screens show for `C[C@H](CO)N1C[C@H](C)[C@H](CN(C)Cc2ccc3c(c2)OCO3)Oc2ccc(NC(=O)C3CCCCC3)cc2C1=O`?
PD-1 reverse act: 0; NOMO-1 viab: 94*

What do the screens show for `COC(=O)c1ccc(NC(=O)CN(c2ccc(C)cc2C)S(C)(=O)=O)cc1`?
PD-1 reverse act: -1; NOMO-1 viab: 13

What do the screens show for `C[C@@H]1CN([C@@H](C)CO)C(=O)Cc2cc(NC(=O)Nc3ccccc3)ccc2O[C@@H]1CN(C)Cc1ccc(C(=O)Nc2ccccc2N)cc1`?
PD-1 reverse act: -4; NOMO-1 viab: 124*

Results for O=c1c2ccccc2nc(SCc2ccc3c(c2)OCO3)n1-c1ccccc1 ?
PD-1 reverse act: 2; NOMO-1 viab: 11

Results for C[C@@H]1CN([C@@H](C)CO)C(=O)c2cccc(NC(=O)Nc3ccccc3)c2O[C@@H]1CN(C)S(=O)(=O)c1ccc(F)cc1 ?
PD-1 reverse act: -1; Hedgehog inh: -36; NOMO-1 viab: 61

Results for C[C@H]1CN([C@@H](C)CO)C(=O)c2cccc(NC(=O)Nc3ccc(F)cc3)c2O[C@@H]1CN(C)Cc1ccc(C(F)(F)F)cc1 ?
PD-1 reverse act: 0; Hedgehog inh: 0; NOMO-1 viab: 57

Results for Cc1cc(OCc2ccc(Br)cc2)nc(-c2ccccc2O)n1 ?
PD-1 reverse act: 1; Hedgehog inh: -1; NOMO-1 viab: 0

What do the screens show for `N#C/C(=C\c1ccc(O)c(O)c1)C(=O)NCCCNC(=O)/C(C#N)=C/c1ccc(O)c(O)c1`?
PD-1 reverse act: -2; Hedgehog inh: -9; NOMO-1 viab: 31

How did COc1ccc(-c2cc(-c3cccs3)nc(SC(C(=O)O)c3ccccc3)c2C#N)cc1 (configuration not stated) do in these assays?
PD-1 reverse act: -6; NOMO-1 viab: 92*

What do the screens show for `Cc1ccc(S(=O)(=O)Nc2ccc3c(c2)C(=O)N([C@H](C)CO)C[C@@H](C)[C@H](CN(C)Cc2ccc(Oc4ccccc4)cc2)O3)cc1`?
PD-1 reverse act: -2; Hedgehog inh: 50; NOMO-1 viab: 84*

What do the screens show for `C[C@@H]1CN([C@H](C)CO)C(=O)c2cccc(NC(=O)NC3CCCCC3)c2O[C@H]1CN(C)C(=O)Nc1ccc(C(F)(F)F)cc1`?
PD-1 reverse act: -2; Hedgehog inh: 0; NOMO-1 viab: 8

What do the screens show for `C[C@@H]1CN([C@@H](C)CO)C(=O)c2cc(NC(=O)Cc3cn(C)c4ccccc34)ccc2O[C@H]1CN(C)Cc1ccc(-c2ccccc2)cc1`?
PD-1 reverse act: 0; Hedgehog inh: -7; NOMO-1 viab: 26

How did Cc1ccccc1NC(=O)CN(c1ccc(Cl)c(Cl)c1)S(C)(=O)=O do in these assays?
PD-1 reverse act: 1; NOMO-1 viab: 26

Results for C[C@H](CO)N1C[C@H](C)[C@@H](CN(C)S(=O)(=O)c2cccs2)Oc2c(NC(=O)c3ccc(-c4nccs4)cc3)cccc2C1=O ?
Hedgehog inh: 40; NOMO-1 viab: 7

Results for CS(=O)(=O)N(CC(=O)Nc1ccc(Br)c(Cl)c1)c1cccc([N+](=O)[O-])c1 ?
PD-1 reverse act: 2; NOMO-1 viab: 12

How did CC1(C)Cc2nc3sc4c(SCC(=O)NCc5ccco5)ncnc4c3cc2CO1 do in these assays?
PD-1 reverse act: -6; NOMO-1 viab: 127*

What do the screens show for `N=c1n(CC(=O)c2ccco2)c2ccccc2n1Cc1ccccc1`?
PD-1 reverse act: 1; Hedgehog inh: 41; NOMO-1 viab: 37

Results for C[C@H]1CN([C@@H](C)CO)C(=O)c2cc(NC(=O)Nc3ccc(F)cc3)ccc2O[C@@H]1CN(C)Cc1ccc(Cl)c(Cl)c1 ?
PD-1 reverse act: 0; Hedgehog inh: -13; NOMO-1 viab: 22

Results for Cc1ccc(S(=O)(=O)Nc2cccc3c2O[C@@H](CN(C)C(=O)NC2CCCCC2)[C@@H](C)CN([C@@H](C)CO)C3=O)cc1 ?
PD-1 reverse act: -4; Hedgehog inh: -21; NOMO-1 viab: 27

What do the screens show for `Cc1noc(C)c1NC(=O)Nc1ccc2c(c1)CC(=O)N([C@H](C)CO)C[C@@H](C)[C@@H](CN(C)Cc1ccc(-c3ccccc3)cc1)O2`?
PD-1 reverse act: -3; Hedgehog inh: 9; NOMO-1 viab: 44

How did O=C(c1ccc(Oc2ccccc2)cc1)c1coc2ccc(O)cc12 do in these assays?
PD-1 reverse act: 0; Hedgehog inh: -49; NOMO-1 viab: 139*

How did CC(=O)c1cccc(NC(=O)c2ccsc2NC(=O)COc2ccccc2)c1 do in these assays?
PD-1 reverse act: -1; NOMO-1 viab: 18

How did Cc1csc2sc(-c3ccnc(SCC(=O)NCc4ccccc4)n3)c(C)c12 do in these assays?
PD-1 reverse act: -2; NOMO-1 viab: 113*

What do the screens show for `Nc1cc(=O)[nH]c(SCC(=O)N2CCN(c3ccccc3)CC2)n1`?
NOMO-1 viab: 37

How did CC(C)NC(=O)Nc1ccc2c(c1)CC(=O)N([C@@H](C)CO)C[C@@H](C)[C@@H](CN(C)Cc1ccc(-c3ccccc3)cc1)O2 do in these assays?
PD-1 reverse act: 0; Hedgehog inh: 19; NOMO-1 viab: 94*

How did CCOC(=O)c1ccc(COc2ccc(-c3cnc4ccccc4n3)cc2)o1 do in these assays?
NOMO-1 viab: -4

Results for CC(Oc1ccc(Cl)cc1Cl)C(=O)Nc1cccc(Cl)c1N1CCOCC1 (configuration not stated) ?
PD-1 reverse act: 4; NOMO-1 viab: 25

How did C[C@H](CO)N1C[C@H](C)[C@H](CN(C)Cc2ccc(C(F)(F)F)cc2)Oc2c(NC(=O)Nc3ccccc3)cccc2C1=O do in these assays?
Hedgehog inh: -28; NOMO-1 viab: 48

What do the screens show for `Cc1cccc(OCC(=O)Nc2c[nH]c(=O)[nH]c2=O)c1C`?
PD-1 reverse act: 1; NOMO-1 viab: 6

Results for C[C@@H]1CN([C@H](C)CO)C(=O)c2cccc(NC(=O)Nc3ccc(F)cc3)c2O[C@@H]1CN(C)C(=O)Nc1cccc2ccccc12 ?
PD-1 reverse act: 1; Hedgehog inh: -126; NOMO-1 viab: 56

What do the screens show for `CCCc1cc(=O)[nH]c(SCC(=O)Nc2cc(C)cc(C)c2)n1`?
PD-1 reverse act: 1; NOMO-1 viab: 2

How did C[C@@H]1O[C@@H](OC[C@H]2O[C@@H](OCCc3ccc(O)c(O)c3)[C@H](O)[C@@H](O)[C@@H]2OC(=O)/C=C/c2ccc(O)c(O)c2)[C@H](O)[C@H](O)[C@H]1O do in these assays?
PD-1 reverse act: 1; Hedgehog inh: -64; NOMO-1 viab: 21

Results for C[C@@H]1CN([C@H](C)CO)C(=O)c2cccc(N(C)C)c2O[C@@H]1CN(C)Cc1ccc(C(=O)Nc2ccccc2N)cc1 ?
PD-1 reverse act: 0; NOMO-1 viab: 127*

What do the screens show for `C[C@H](CO)N1C[C@H](C)[C@H](CN(C)S(=O)(=O)c2ccc(Cl)cc2)Oc2c(NC(=O)c3ccncc3)cccc2C1=O`?
PD-1 reverse act: 0; Hedgehog inh: 111*; NOMO-1 viab: 34

How did Cc1ccc(S(=O)(=O)Nc2ccc3c(c2)CC(=O)N([C@@H](C)CO)C[C@H](C)[C@@H](CN(C)Cc2ccccc2)O3)cc1 do in these assays?
PD-1 reverse act: 0; Hedgehog inh: -6; NOMO-1 viab: 91*
